Source: PubChem BioAssay AID615 (Sanford-Burnham Center for Chemical Genomics, 2007)
Screen size: about 21,000 compounds; fewer than 10 were called active.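 The calls were made as follows: active = inhibition above 50% at the 20 µM single-dose screen; inactive = the rest.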 Not all results are given here.

Each compound was assayed against Alkaline phosphatase, tissue-nonspecific isozyme (Homo sapiens) (UniProt P05186) (assay: human TNAP enzyme inhibitors, primary screen, biochemical, colorimetric, p-nitrophenol readout (AID 615;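 also: 0% = DMSO only wells and 100% = 1 mM levamisole wells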)). Conditions: purified TNAP, pNPP hydrolysis, absorbance 405 nm; at 20 µM; hits give high values.
Sequence of Alkaline phosphatase, tissue-nonspecific isozyme (Homo sapiens) (P05186 whole entry, looked up): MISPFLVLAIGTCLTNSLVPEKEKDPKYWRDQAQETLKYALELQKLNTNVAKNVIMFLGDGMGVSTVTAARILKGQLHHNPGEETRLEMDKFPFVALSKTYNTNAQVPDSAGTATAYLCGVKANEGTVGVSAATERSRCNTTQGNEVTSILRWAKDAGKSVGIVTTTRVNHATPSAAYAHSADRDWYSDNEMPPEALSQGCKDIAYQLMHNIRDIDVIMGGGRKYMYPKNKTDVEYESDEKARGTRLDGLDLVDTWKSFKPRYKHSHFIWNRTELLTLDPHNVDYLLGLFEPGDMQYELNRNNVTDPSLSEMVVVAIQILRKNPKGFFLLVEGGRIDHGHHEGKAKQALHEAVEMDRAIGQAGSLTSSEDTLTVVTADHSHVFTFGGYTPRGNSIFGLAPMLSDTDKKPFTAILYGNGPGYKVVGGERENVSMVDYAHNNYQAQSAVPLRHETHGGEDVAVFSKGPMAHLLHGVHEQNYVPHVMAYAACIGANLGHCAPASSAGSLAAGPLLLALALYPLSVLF

inhibition, inactive:
O=C(NC(c1ccccc1)c1ccccc1)N1CCN(CCO)CC1 5.5%, c1ccc(-n2ncc(-c3nn[nH]n3)n2)cc1 1.2%, COc1ccc(C2/C(=C(/O)c3ccc(OC(C)C)cc3)C(=O)C(=O)N2CCCN2CCOCC2)cc1 (stereo not given) 2.6%, CCCOc1ccc(CN(CCO)CCO)cc1C(=O)OC 8.5%, CCC(=O)Nc1cccc(NC(=O)CSc2nnnn2C2CCCC2)c1 4.5%, CCOC(=O)N1CCN(Cc2oc(CO)cc(=O)c2O)CC1 4.3%, Cc1ccc(-n2c(Cc3cccs3)nnc2SCC(=O)OC(C)C)cc1 -1%, CCc1nnc(NC(=O)CSc2nnc(-c3ccncc3)n2Cc2ccccc2)s1 5.3%, Cn1c(=O)c2c(nc(Br)n2CCSc2nc3ccccc3o2)n(C)c1=O 0%, COc1ccc(CCNS(=O)(=O)c2ccc(F)cc2)cc1OC 3.6%, Nc1nonc1-c1nc2ccccc2n1Cc1ccc(F)cc1 -0.2%, COCCCn1c2nc3ccccc3nc2c2c(=O)n(Cc3ccc(Cl)cc3)c(C)nc21 7.2%, CN1CCN(C(=O)C2C3C=CC(C3)C2C(=O)O)CC1 (stereo not given) 3.6%, CCCCC(=O)N1CC2(C)CN(C(=O)CCCC)CC(C)(C1)C2=O -3.1%, O=C(CSc1nnc(-c2cccs2)n1Cc1ccco1)c1ccc2c(c1)OCO2 1.9%, COc1ccc(/C(O)=C2/C(=O)C(=O)N(CCCN(C)C)C2c2ccccc2)cc1OC (stereo not given) 2.9%, CCCCC(=O)Nc1ccc2c(c1)OCCO2 -5.8%, CC(=O)C1=C(O)C(=O)N(c2ccc(S(N)(=O)=O)cc2)C1c1ccccc1F (stereo not given) 0.8%, CCOC(=O)c1c(-n2cnnn2)sc(C)c1C 3.1%, Cn1c2c(c(=O)n(C)c1=O)CN(Cc1ccco1)CN2 -1.5%, Cc1ccc(NC(=O)N2CCC(C(=O)NCc3ccc(F)cc3)CC2)cc1 6.4%, Cc1ccccc1C(=O)Nc1cccc(-c2nnc(SCC(=O)O)n2C)c1 1.1%, Cc1ccc2[nH]c3c(c2c1)CN(C(=O)CN1CCN(c2ccccc2)CC1)CC3 2.7%, CC(=O)N(CN1C(=O)C2CC=CCC2C1=O)c1cccc(Cl)c1 (stereo not given) 7.2%, COc1ccc(C2/C(=C(/O)c3ccccc3)C(=O)C(=O)N2c2ncccn2)cc1OC (stereo not given) -1.7%, COc1ccc(C(CNC(=O)c2cccnc2SC)N2CCOCC2)cc1 (stereo not given) -2%, CCCCNc1nc2c(c(=O)[nH]c(=O)n2C)n1CCOc1ccccc1 4.2%, CC(=O)c1cc(-c2ccccc2)[nH]c1N1CCCC1 0.8%, O=C(C1CCCO1)N1CCC(c2nc3ccccc3[nH]2)CC1 (stereo not given) 5.7%, O=C1Nc2ccccc2C12Nc1ccccc1S2 (stereo not given) 2%, Cc1ccc(-c2c3c(=O)n(C)c(=O)n(C)c3cn2-c2ccccc2O)cc1 1.8%, Cc1ccccc1-n1c(SCC(=O)NCc2cccs2)nnc1-c1ccncc1 -7.5%, CCc1nnc(NC(=O)c2c(O)c3c([nH]c2=O)CCCC3)s1 6.2%, COc1ccccc1CNC(=O)C1CCN(S(C)(=O)=O)CC1 7.2%, COc1ccc(NC(=O)c2c(C)oc3c2CCCC3)cc1 5.5%, Cc1nc2nc(CSc3nc4ccccc4s3)cc(=O)n2[nH]1 1.3%, CCOC(=O)C1CCCCN1Cc1ccc(OC)c(OC)c1OC (stereo not given) 6.8%, CS(=O)(=O)N(CC(=O)N1CCN(Cc2ccc3c(c2)OCO3)CC1)c1ccc2c(c1)OCO2 -15%, Cc1cc(C(=O)COC(=O)c2cccs2)c(C)n1-c1c(C)n(C)n(-c2ccccc2)c1=O 4.7%, CCCOP(=O)(c1ccc(N(C)C)cc1)C(O)c1cc(OC)c(OC)c(OC)c1 (stereo not given) 12.9%, COc1ccc(CCNC(=O)CSc2nnc(-c3cccc(F)c3)o2)cc1OC -1.5%, COc1ccc(CCN(C)CCN2C(=O)c3ccccc3C2=O)cc1OC -0.3%, Cc1ccc(C(=O)NC2CCN(C(=O)N3CCOCC3)CC2)cc1 7%, COc1ccc(N2CCN(C(c3cc4ccc(C)cc4[nH]c3=O)c3nnnn3C3CCCC3)CC2)cc1 (stereo not given) 14.6%, CCOC(=O)c1c(NC(=O)c2ccc(Br)o2)sc2c1CCCC2 1%, Cc1cc(=O)[nH]c(SCC(N)=O)c1C#N -1.7%, O=C(c1ccc2c(c1)C(=O)N(c1ccc(Cl)cc1)C2=O)N1CCN(c2ccccn2)CC1 5.1%, CCOc1ccc2nc(NC(=O)CSc3nc4c(c(=O)n(C)c(=O)n4C)n3CC)sc2c1 4.9%, CN(C)CCNC(=O)C(C(=O)c1ccccc1)n1ccccc1=O (stereo not given) 1.2%, CCc1c(C)sc(NC(=O)OC)c1C(=O)N1CCOCC1 4.1%, O=C(O)CN1C(=O)CC(Cc2ccccc2)C1=O (stereo not given) 4.8%, CCNC(=O)N1CCNC(=O)C1CC(=O)Nc1ccc(C(=O)OCC)cc1 (stereo not given) 4.4%, CCOC(=O)c1[nH]c2ccccc2c1N=C(C)N(CC)CC -0.8%, Cc1nn(Cc2ccccc2)c(Cl)c1C(=O)OC1CCOC1=O (stereo not given) 3.6%, CCC1C(C#N)=C(SC)NC2=C1C(=O)CC(C)(C)C2 (stereo not given) -2.9%, COc1ccc(CC(=O)n2nc(-c3cccnc3)nc2N)cc1 6.9%, Cc1cccc(OCc2nnc(SCC(=O)N3CCN(C(=O)c4ccco4)CC3)n2C)c1C 0.2%, c1csc(CN2CCN(Cc3cccs3)C2c2cccs2)c1 5.5%, CCN1C(=O)/C(=C\N2CCN(c3cccc(Cl)c3)CC2)SC1=S 6.1%, COC(=O)[C@H](CCSC)NC(=O)Nc1ccc(OC)cc1 4.9%, C#CCN1CC(C)/C(=N/O)CC1C (stereo not given) 2.4%, CC(C)OC(=O)C(C#N)c1nc2ccccc2nc1N1CCN(Cc2ccc3c(c2)OCO3)CC1 (stereo not given) 0%, O=C(Nc1ncccn1)c1cccs1 3.3%, CCCCCN(C(=O)NC(=O)Nc1ccccc1C)S(C)(=O)=O 0.7%, Cc1ccc(C(=O)Nc2nnc(-c3ccncc3)s2)o1 -1.1%, O=C(c1cccs1)N1CCCC(c2nc(-c3ccc(F)cc3)no2)C1 (stereo not given) 2.9%, CCCc1cc(=O)oc2c(C)c(O)c(CN3CCCCC3)cc12 0.2%, COc1ccc2c3c(c(=O)oc2c1OCC(=O)C(C)(C)C)CCCC3 3.6%, CCOC(=O)CSc1nnc(CNc2nc(-c3ccccc3)cs2)n1C 5.4%, CCc1cc2c(=O)c(-c3ccon3)c(N)oc2cc1OC 5.4%, Cc1ccnc(SCCn2c(Br)nc3c2c(=O)[nH]c(=O)n3C)n1 3%, O=C(Nc1cnn(Cc2ccc(Cl)cc2)c1)C1CCCC1 9.7%, COc1cc(OC)cc(C(=O)NCCSCc2ccco2)c1 5.2%, CC1(N2CCOCC2)CC2(O)C(=[N+]1[O-])CCc1nonc12 (stereo not given) 9.3%, CC1CN(C2CCN(C(=O)COc3ccccc3)CC2)CC(C)O1 (stereo not given) -2.1%, CC(C)c1nnc(NC(=O)C2CCCN2S(=O)(=O)c2ccc(Cl)cc2)s1 (stereo not given) 3.8%, O=C(CSc1nnc(Cc2ccccc2)n1-c1ccccc1)N1CCOCC1 0.4%, Cc1cccc(NC(=O)CSc2nnc(CCCCCNC(=O)OC(C)(C)C)o2)c1C -8.7%, COC(=O)c1ccc(NC(=O)CSc2nnc(-c3ccncc3)n2C)cc1 1.1%, O=C(O)C1CCCN1S(=O)(=O)c1ccc2c(c1)CCC2 (stereo not given) 0.7%
